Bioassay records: PubChem BioAssay, National Center for Advancing Translational Sciences (NCATS)
SARS PLpro yeast – SARS-CoV PLP inhibition in yeast | S. cerevisiae expressing SARS-CoV PLpro, growth rescue | Potency, µM (top dose mostly 32.9 µM), for inactives: top-dose activity, positive = growth rescue, most hits filed as activators | actives 0.19% (n = 330,000) | AID 485353; calls by dose curve; note: potency is the fitted concentration of half-maximal effect; 0% is about no effect; nearly all actives have a fitted effect of over 55% in size
Cycloheximide cs – counter-screen for Shiga toxin inhibitors: cycloheximide protein synthesis inhibition. cell reporter, cycloheximide protein synthesis inhibition counterscreen. max response, %. actives 12% (n = 300,000); in the data active = max response mostly above about 13%, no sharp cut-off; inactive = mostly below about 14%; note: read at 38.3 µM for the half of the compounds with a filed dose; 0% is about no effect
AMA1-RON2 inh – disrupts binding of P. falciparum AMA1 to RON2; AlphaScreen AMA1-biotinylated RON2 peptide binding; Potency, µM (series often up to 58.2 µM), for the others: top-dose activity change, negative = inhibition, hits mostly inhibitors; actives 0.2% (n = 360,000); AID 720542;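 note: potency is the fitted concentration of half-maximal effect; 0% = vehicle wells and -100% = peptide control; nearly all actives have a fitted effect of over 45% in size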
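AMA1 (3D7) with his tag at 25 nM final met compounds first, then biotinylated RON2 peptide at 25 nM; detection used donor plus acceptor beads, 10 µg/mL apiece, read by AlphaScreen after 30 min at room temperature.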
Pf growth 48h – inhibits P. falciparum growth in the first generation, 48 h. P. falciparum luciferase growth in erythrocytes, 48 h. Potency, µM (series often up to 28.7 µM), inactives show at the top dose activity change, negative = inhibition, actives largely listed as inhibitors. actives 5.9% (n = 310,000); note: potency is the fitted concentration of half-maximal effect; % is set by controls: 0 for no effect and ±100 for the full control effect
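First compound was added to culture medium, then infected red cells at 0.1% parasitemia and 2% hematocrit (final). After incubation at 37 C under 5% CO2, luciferase detection reagent was dispensed and light output recorded.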
Pf growth 96h – inhibits malaria parasite growth, 96 h; Potency, µM (doses to about 28.7 µM), without a hit: at the top dose activity change, negative = inhibition, hits mostly inhibitors; actives 6.9% (n = 320,000); AID 504834; P. falciparum luciferase reporter growth, 96 h; note: potency is the fitted concentration of half-maximal effect; % is set by controls: 0 for no effect and ±100 for the full control effect
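Delayed-death screen, second-generation endpoint: infected erythrocytes, 2% hematocrit, 0.05% parasitemia final; 96 hours at 37 C, 5% CO2; luciferase detection reagent; luminescence decrease equals reduced growth.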
Shiga inhibitor – inhibitors of Shiga toxin in Vero cells; Vero cells, Shiga toxin protein synthesis inhibition reporter; AID 2315; inhibition, % at 38.7 µM; actives 9.2% (n = 290,000); in the data active = inhibition mostly above about 28%, no sharp cut-off; inactive = mostly below about 43%; note: 0% is about no effect
* hit, by the source's call; ? = inconclusive; . = no result given; [ ] = remark or other dose. Rows were chosen to be rich in hits. Some 19% of all compounds tested hit in one or more screens of this group. Unless noted, calls come from the whole dose curve; as a rule, active = well fitted curve in the direction sought with a large enough effect; inconclusive = small, poorly fitted or top-dose-only effect, or another doubt; inactive = no such curve, though single readings can be large; an effect the other way counts as inactive or inconclusive.

SMILES	SARS PLpro yeast	Cycloheximide cs	AMA1-RON2 inh	Pf growth 48h	Pf growth 96h	Shiga inhibitor
O=C1c2ccccc2C(O)N1c1ccccc1 (centres undefined)	0%	5	-24%	9%	4%	11
CC(C)C(=O)Nc1ccc(NC(=O)c2cccnc2)cn1	3%	8	0%	53%	122%	30
CCc1ccc(-c2ccc(C(=O)O)cc2)nc1	-25%	38*	8%	96%	?	37
COc1cc2c(cc1OC)CN(c1ccc3ccccc3n1)CC2	-21%	42*	-21%	12µM*	?	88*
N#Cc1cc(Br)ccc1N=C1CCCN1c1ccccc1	-18%	5	-17%	-18%	78%	9
COc1ccc(-c2cc3c(c4c2ccn4C)C2CCC3O2)cn1 (centres undefined)	.	.	-11%	.	.	.
Cc1ccc(/C=C(\NC(=O)c2ccccc2)C(=O)NC(Cc2ccccc2)C(=O)O)cc1 (centres undefined)	1%	-1	7%[11.6 µM]	1%	0.52µM*	-15
Cc1ccc(OCCNC(=O)C(C)SCC(=O)Nc2ccc(F)cc2)cc1 (centres undefined)	0%	.	-4%	.	.	.
Cc1ccc(S(=O)(=O)N2[C@@H](CCO)OC[C@H]2C(C)C)cc1	.	.	-2%	.	.	.
CNCCCC12CCC(c3ccccc31)c1ccccc12	-14%	-5	-2%	12µM*	?	-12
Cc1ccc(Nc2nc(-c3ccc(O)c(O)c3)cs2)nc1	2%	62*	7%	?	?	113*
Cc1cccn2c(=O)c(/C=C(\C#N)S(=O)(=O)c3ccccc3)c(Oc3ccc(Cl)cc3)nc12	1%	-3	3%	?	12µM*	-3
CCN(CC)CCNC(=O)Cn1cnc2sc(C)c(S(=O)(=O)N3CC(C)CC(C)C3)c2c1=O (centres undefined)	-3%	-3	2%	1%	-20%	13
O=C(O)C1C2C=CC3(CN(c4cccc(C(F)(F)F)c4)C(=O)C13)O2 (centres undefined)	1%	-5	0%	1%	10µM*	-10
Cc1ccc(OCc2cc(C(=O)N(C)Cc3cnc4ccccn34)no2)cc1C	-2%	20*	-14%	-25%	?	33
O=C(N=C1c2ccccc2CN1c1ccc(F)c(F)c1)c1cccnc1	0%	29*	-14%	?	8%	39
COc1ccc(CN2CC3CC(C2)c2cccc(=O)n2C3)cc1OC (centres undefined)	-6%	-3	0%	2%	?	-2
FC(F)Oc1ccc(NC(=S)NNc2ccnc3cc(Cl)ccc23)cc1	0%	8	48%	8.3µM*	?	-1
Cc1ccc2nc3sc(C(=O)NCc4ccco4)c(N)c3cc2c1	-8%	23*	-14%	311%	219%	68*
COc1ccc(C(O)C(CN2CCOCC2)c2ccccc2)cc1F (centres undefined)	5%	2	-4%	6.6µM*	?	9
O=C(NCC(=O)N1CCN(c2ccccc2)CC1)c1ccc(Cl)cc1	1%	-1	-8%	-5%	3%	2
COc1cccc(Cl)c1NC(=O)N1CCN(c2ccnc3cc(Cl)ccc23)CC1	-3%	-3	-11%	?	?	-4
NC(=O)c1cccc(-c2cnc3c(Nc4cccc(OC(F)(F)C(F)F)c4)nccn23)c1	.	.	81%	.	.	.
CN(Cc1nc(-c2ccccc2)no1)C1CCOCC1	1%	46*	-9%	136%	162%	59
O=C(c1ccc(Cl)cc1)N1CCN(c2ccnc3cc(Cl)ccc23)CC1	-3%	-3	-7%	13µM*	15%	-4
SMILES	SARS PLpro yeast	Cycloheximide cs	AMA1-RON2 inh	Pf growth 48h	Pf growth 96h	Shiga inhibitor
CCCC(=O)O[C@]1(C(=O)CCl)[C@H](C)C[C@@H]2[C@H]3CCC4=CC(=O)C=C[C@]4(C)[C@@]3(F)C(=O)C[C@@]21C	.	.	.	?	1.9µM*	.
Cc1ccc(-c2cc(-c3cccs3)[nH]n2)c(O)c1	-27%	41*	9%	.	?	72*
Cc1ccc(S(=O)(=O)N(C)C)cc1NC(=O)C(C)OC(=O)c1ccc2c(=O)n3c(nc2c1)CCC3 (centres undefined)	.	.	5%	.	.	.
CC1Sc2ccc(S(=O)(=O)N3CCN(c4cccc(Cl)c4)CC3)cc2NC1=O (centres undefined)	0%	6	-5%	0%	12µM*	2
Cc1ncc(CN2CCCC(C(=O)c3sccc3C)C2)s1 (centres undefined)	1%	7	-1%	-16%	12µM*	-22
CC(=O)Nc1cccc2c1C(=O)N(c1ccc(C)cc1)C2=O	1%	15*	6%	29%	19%	35*
COc1ccc(CCNC(=O)[C@H](C)N2C(=O)N3CCc4c([nH]c5ccccc45)[C@@]3(C)C2=O)cc1OC	?	7	-11%	?	-5%	17
CNc1cnn(-c2ccccc2)c(=O)c1Cl	9%	-3	15%	21%	31%	37
CCOC(=O)c1cnc2c(-c3ccc(F)cc3)cnn2c1C(F)(F)F	0%	17*	8%	?	?	28*
CCC1CC=CC2C1C(=O)N(Cc1ccccc1)C2c1ccoc1 (centres undefined)	.	16	.	.	.	13
CC(C)(C)NC(=O)CSc1ncccc1-c1nc2ccccc2[nH]1	10%	26*	6%	-4%	?	26*
C[C@@H](C(=O)Nc1ccc2ccccc2c1)[C@@H]1C[C@@]1(C)[C@@H](NC(=O)OCc1ccccc1)c1ccccc1	-5%	-4	3%	?	8%	3
O=C(O)c1cccc(NC(=O)c2cccc(S(=O)(=O)N3CCc4ccccc43)c2)c1	0%	-2	-2%	-7%	-17%	17
CN(C)c1ccc(/C=N/NC(=O)CNC(=O)c2ccco2)cc1	-2%	19	11%	32%	10%	37
COc1ccc2c(c1OC)C(=O)N(c1ccc(O)cc1)C2=O	4%	-2	2%	51%	19%	4
COC(=O)C1=C(c2ccc(F)cc2OCc2ccccc2)C[C@@H]2CC[C@H]1N2C(=O)N1CCCCC1	2%	.	2%	?	?	.
Cc1ccc(NC(=O)CC2SCCNC2=O)cc1Cl (centres undefined)	0%	23*	-13%	73%	-12%	48*
